Laboratory results as given in PubChem BioAssay AID2629 (Broad Institute, 2010).
“And” between values parts separate entries of the source, which are not always exact repeats. Equal values may be shown once. Hit rate of the full screen: of about 320,000 compounds, about 1,900 (0.59%) were called active. This is one part of a sample in which actives are shown more often than they occur. Values without a mark were called inactive. Cut-off read from the data, not from the text of the source: active = inhibition mostly above about 10% (no sharp cut-off); inactive = mostly below about 6.7%.

Each compound was assayed against Protein LANA1 (Human herpesvirus 8 type P (isolate GK18)) (UniProt Q9QR71) (assay: blockers of LANA interaction with H2A/H2B – biochemical, FP readout, HTS, primary screen (AID 2629)). Conditions: cell-free LANA-H2A/H2B peptide, fluorescence polarization, hits give high values, concentration not given here.
Chain of Protein LANA1 (Human herpesvirus 8 type P (isolate GK18)) (Q9QR71 whole entry, looked up): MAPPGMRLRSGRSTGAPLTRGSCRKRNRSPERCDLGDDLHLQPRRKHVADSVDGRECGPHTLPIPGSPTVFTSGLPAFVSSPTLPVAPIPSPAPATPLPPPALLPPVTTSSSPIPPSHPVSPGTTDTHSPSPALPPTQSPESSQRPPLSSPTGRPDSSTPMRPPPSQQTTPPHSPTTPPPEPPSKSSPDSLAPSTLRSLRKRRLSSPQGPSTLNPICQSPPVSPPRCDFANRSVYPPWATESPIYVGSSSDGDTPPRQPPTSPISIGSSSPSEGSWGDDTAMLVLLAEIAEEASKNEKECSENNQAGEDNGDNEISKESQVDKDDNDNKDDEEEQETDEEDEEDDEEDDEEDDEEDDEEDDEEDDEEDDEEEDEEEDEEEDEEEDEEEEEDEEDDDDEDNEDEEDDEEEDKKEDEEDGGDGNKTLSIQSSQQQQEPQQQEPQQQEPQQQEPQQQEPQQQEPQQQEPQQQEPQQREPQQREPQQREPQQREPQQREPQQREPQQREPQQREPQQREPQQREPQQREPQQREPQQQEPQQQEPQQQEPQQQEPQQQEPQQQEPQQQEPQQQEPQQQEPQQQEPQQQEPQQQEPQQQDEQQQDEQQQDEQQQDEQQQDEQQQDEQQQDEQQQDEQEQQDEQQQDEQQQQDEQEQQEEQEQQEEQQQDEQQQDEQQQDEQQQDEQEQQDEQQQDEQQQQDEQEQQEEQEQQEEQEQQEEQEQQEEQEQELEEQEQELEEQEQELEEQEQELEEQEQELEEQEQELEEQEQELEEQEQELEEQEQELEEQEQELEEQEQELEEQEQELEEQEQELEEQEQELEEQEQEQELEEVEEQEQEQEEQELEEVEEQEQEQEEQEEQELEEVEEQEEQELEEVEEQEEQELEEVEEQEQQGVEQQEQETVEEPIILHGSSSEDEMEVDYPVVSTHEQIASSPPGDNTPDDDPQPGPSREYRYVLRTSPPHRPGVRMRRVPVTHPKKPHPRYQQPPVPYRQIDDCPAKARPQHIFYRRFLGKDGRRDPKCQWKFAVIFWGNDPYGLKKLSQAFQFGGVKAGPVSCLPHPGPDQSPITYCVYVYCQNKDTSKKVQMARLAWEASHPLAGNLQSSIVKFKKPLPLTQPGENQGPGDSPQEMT
In the case of `COc1ccc([N+](=O)[O-])cc1NC(=O)C(C)OC(=O)C1c2ccccc2Oc2ccccc21` (configuration not stated), the inhibition is reported as 4.81%. With `Cc1occc1-c1nnc(SCC(=O)NC2CCCCC2)o1` the inhibition was 14.3% (active). With `COc1ccc(CNC(=O)C2CCC(CNc3c(N4CCOCC4)c(=O)c3=O)CC2)cc1` (configuration not stated) the inhibition was -0.686%. For `Oc1ccc2ccc3cccc[n+]3c2c1`, the inhibition was 94.4% (active). For `CC1=NN(C(=O)c2ccccc2Br)C(O)(c2cccnc2)C1` (configuration not stated), the inhibition was -0.482%. `CC(=O)Nc1ccc(Nc2cc(C)nc(Nc3ccc(NC(C)=O)cc3)n2)cc1` was tested, and the inhibition was -0.44%. Compound `O=C(NCCN1CCOCC1)c1cc(-c2cccs2)nc2ccccc12` has an inhibition of 14%. In the case of `CN(CC(=O)Nc1c(Cl)cccc1Cl)C(=O)CNC(=O)C1CCCCC1`, the inhibition is reported as -5.68%. Work on `Brc1ccc(-c2n(-c3ccccn3)c3ccccc3[n+]2-c2ccccn2)cc1` yielded an inhibition of 5.04%. In the case of `Cc1noc(C)c1NC(=O)Nc1cccc2c1O[C@H](CN(C)S(=O)(=O)c1c(C)noc1C)[C@@H](C)CN([C@H](C)CO)C2=O`, the inhibition is reported as -5.54%. With `COCCCNC(=S)N(CCN(C)C)Cc1cc2cc3c(cc2[nH]c1=O)OCCO3` the inhibition was 9.12% (active). Work on `CCOc1ccc2nc(N(CCCN(C)C)C(=O)c3ccc(C(=O)c4ccccc4)cc3)sc2c1` yielded an inhibition of 2.47%. With `C=CCN(C(=O)Cn1ncc2c1-c1cc(C)ccc1OC2)c1ccccc1` the inhibition was -5.38%. `O=C(CCc1nc2ccccc2c(=O)[nH]1)OCC(=O)c1cccc(Cl)c1` was tested, and the inhibition was -2.71%. With `O=C(O)Cc1ccc(-c2ccccc2)cc1` the inhibition was 54.5% (active). Compound `COC(=O)C1=C(C)NC2=C(C(=O)c3ccccc32)C1c1ccc(-c2ccc(C(=O)O)cc2)o1` (configuration not stated) has an inhibition of 3.17%. With `Cc1noc(C)c1NC(=O)Nc1ccc2c(c1)C(=O)N([C@H](C)CO)C[C@H](C)[C@@H](CN(C)S(=O)(=O)c1cn(C)cn1)O2` the inhibition was 546% [above what the read-out allows, likely interference] (active). In the case of `COc1ccc(N2C(=O)c3cccc4cccc(c34)C2=O)nn1`, the inhibition is reported as -111%. In the case of `COc1ccc(NC(=O)Nc2ccc3c(c2)C(=O)N([C@H](C)CO)C[C@H](C)[C@@H](CN(C)C(=O)Nc2ccc4c(c2)OCO4)O3)cc1`, the inhibition is reported as 1.05%. `Cc1ccc(NC(=O)COc2coc(CN3CCc4ccccc4C3)cc2=O)cc1Cl` was tested, and the inhibition was -6.2%. `O=S(=O)(NC1CCCCC1N1CCCCC1)c1ccc(Cl)cc1` (configuration not stated) gave an inhibition of 9.78%. Work on `O=C(NCCCN1CCOCC1)c1ccc2c(c1)N(Cc1cccc(F)c1)C(=O)c1ccccc1S2` yielded an inhibition of -7.56%. `CCNC(=S)N(CCN(CC)CC)Cc1cc2cc3c(cc2[nH]c1=O)OCCO3` was tested, and the inhibition was -5.92%. In the case of `CN(C)C(=O)c1nc2ccc(Cl)cn2c1CNCc1cccc(OC(F)(F)F)c1`, the inhibition is reported as 1.63%. `O=C(C1CCN(S(=O)(=O)Cc2ccccc2)CC1)N1CCCc2ccccc21` showed an inhibition of 1.2%. `Nc1c(-c2ccccc2)nnn1Cc1ccccc1` was tested, and the inhibition was -2.36%. Work on `O=S(=O)(Nc1ccccc1N1CCOCC1)c1ccc(Cl)s1` yielded an inhibition of 4.05%. With `Cc1ccc(NC(=O)CSCC(=O)Nc2sccc2C#N)cc1` the inhibition was 1.52%. Compound `CN(C(=O)c1cc2c(=O)n3ccccc3nc2s1)C1CCCCC1` has an inhibition of -5.4%. Compound `Cc1cc(=O)n2nc(N3CCCC(C(=O)N4CCN(C)CC4)C3)sc2n1` (configuration not stated) has an inhibition of 0.763%. In the case of `O=C(O)Cc1csc(-c2cccc(Oc3ccccc3)c2)n1`, the inhibition is reported as -3.8% and 4.18%. `COc1ccccc1CNC(=O)C1CCCN(S(=O)(=O)c2cccc3cccnc23)C1` (configuration not stated) was tested, and the inhibition was 138% (active). Work on `CC(C)NC(=O)Nc1cccc2c1O[C@@H](CN(C)S(=O)(=O)c1ccc(F)cc1)[C@@H](C)CN([C@H](C)CO)C2=O` yielded an inhibition of -0.984%. Compound `CC1CCN(CCCn2c(SCC(=O)NC3CCCC3)nc3ccccc3c2=O)CC1` has an inhibition of 2.87%. With `COC(=O)c1ccccc1OCC(=O)N1CCN(c2ccc(Cl)cc2)CC1` the inhibition was 3.13%. For `COc1cccc(NC(=O)CN(C)C(=O)c2cc(C3CC3)nn2-c2ccccc2)c1`, the inhibition was 559% [above what the read-out allows, likely interference] (active). With `Cc1coc2c1c(C)cc1oc(=O)c(CC(=O)NCC(=O)N[C@H](C(=O)O)C(C)C)c(C)c12` the inhibition was 1.45%. `COCCCN1C(=O)C(=O)/C(=C(/O)c2ccc3c(c2)CC(C)O3)C1c1cccnc1` (configuration not stated) was tested, and the inhibition was -6.56% and -12.2%. `COc1cc(CNCc2ccc(OC)c3ccccc23)cc(OC)c1OC` showed an inhibition of -2.97%. `O=C(Nc1cccnc1)c1ccc(Cl)c([N+](=O)[O-])c1` showed an inhibition of -2.67%. With `CCCC1C(c2ccccc2)C(C#N)(C#N)C2(C#N)CC1(N)NC2=O` (configuration not stated) the inhibition was 182% (active). `O=C(Nc1c(C(=O)N2CCCCC2)cnn1-c1ccccc1)c1ccco1` was tested, and the inhibition was 0.114%. Compound `COC(=O)[C@H](C)[C@H]1C[C@]1(C)[C@H](NC(=O)OCc1ccccc1)c1ccccc1` has an inhibition of -3.43%. With `CCOC(=O)c1[nH]c2ccc(OC)cc2c1NC(=O)N1CCOCC1` the inhibition was -1.57%. `CCOc1ccc(CCNC(=O)COC(=O)C2CCN(c3ccc(C(F)(F)F)cn3)CC2)cc1OCC` showed an inhibition of 2.54%. With `CCn1cc(C(=O)NCCCN2CCCCCC2)c(=O)c2cc(S(=O)(=O)N3CCc4ccccc4C3)ccc21` the inhibition was 1.1%. In the case of `CCOC(=O)c1ccc(COC(=O)CCc2nc(-c3ccccc3)c(-c3ccccc3)o2)cc1`, the inhibition is reported as -6.88%. Compound `O=C(NCCOc1ccccc1F)Nc1ccc(Br)cc1` has an inhibition of 1.21%. With `N#CCCn1ncc2ccccc21` the inhibition was 4.72%. In the case of `CCOc1c2ccc(C(=O)NCc3ccc4c(c3)OCO4)cc2nn1C`, the inhibition is reported as 19.6% (active). `O=C(Cc1ccccc1)NC(=S)Nc1ccc(N2CCCCC2)cc1` gave an inhibition of 2.3%. With `COc1ccc(C(=O)NC(C)c2nccs2)cc1OC1CCN(C(C)C)CC1` (configuration not stated) the inhibition was 4.31%. `COc1cc(C(=O)OC(C)C(=O)NCC2CCCCC2)cc(NC(=O)c2ccco2)c1OC` (configuration not stated) gave an inhibition of 1.94%. `CCCCNc1ccc(C(=O)Nc2cccc(C)n2)cc1[N+](=O)[O-]` was tested, and the inhibition was -3.43%. In the case of `O=C(O)c1ccc2c3c(cccc13)C(=O)N(OS(=O)(=O)c1ccccc1)C2=O`, the inhibition is reported as 1.71%. `O=C(CCc1ccccc1)NNC(=O)COc1ccc(Cl)cc1` was tested, and the inhibition was 77.8% (active). For `O=S(=O)(Nc1cc(Cl)ccc1N1CCOCC1)c1ccccc1Cl`, the inhibition was 16.7% (active). `COc1cc(N/C=C2\CC(=O)NC(C)=C2C#N)cc(OC)c1OC` gave an inhibition of 1.67%. With `Cn1c(=O)[nH]c(=O)c2c1nc(NCCCn1ccnc1)n2Cc1cccc(Br)c1` the inhibition was 17.2% (active). With `COc1ccc(C(=O)NC2CC2)cc1OC1CCN(Cc2ccc(SC)cc2)CC1` the inhibition was 12.2% (active). With `CCOc1cc(C2C(C(=O)c3ccco3)=C(O)C(=O)N2Cc2ccccc2)ccc1O` (configuration not stated) the inhibition was 2.24%. Compound `Cn1c(CCc2ccccc2)nnc1SCC(N)=O` has an inhibition of -7.18%. In the case of `CC(C)CC(=O)Nc1cc(C(F)(F)F)ccc1N1CCOCC1`, the inhibition is reported as 3.7%. `COc1ccc2oc(=N)c(C(=O)Nc3ccc(Br)cc3)cc2c1` was tested, and the inhibition was 1.77%. `Oc1ccc(-c2[nH]ncc2-c2nc3ccccc3s2)c(O)c1` was tested, and the inhibition was 3.42%. `CCOc1ccc(CCNC(=O)Nc2ccccc2)cc1OCC` showed an inhibition of -1.38%. Compound `CCCCN=C1N/C(=C\c2ccco2)C(=O)N1c1ccccc1` has an inhibition of -4.75%. In the case of `COc1ccc(NC(=O)C2CCC(CNc3c(N4CCCCC4)c(=O)c3=O)CC2)c(OC)c1` (configuration not stated), the inhibition is reported as 2.53%. `COc1ccc(Cl)cc1N(CC(=O)N/N=C/c1ccc(OCC(N)=O)cc1)S(C)(=O)=O` was tested, and the inhibition was 0.205%. `COc1ccc(OC)c(C(=O)c2coc3ccc(O)c(CN4CCOCC4)c23)c1` showed an inhibition of -2.58%. `COc1cc(C(=S)N2CCOCC2)ccc1O` was tested, and the inhibition was 9.41%. For `CCN(CC)CCN(C(=O)c1cccc([N+](=O)[O-])c1)c1nc2ccc(OC)cc2s1`, the inhibition was 10.8% (active). `Cc1ccc(SC(C)C(=O)NCc2ccc(F)cc2)cc1` (configuration not stated) was tested, and the inhibition was -1.45%. With `COc1cccc(N2CC(C(=O)Nc3c(C)cccc3C)CC2=O)c1` (configuration not stated) the inhibition was -1.43%. `OC1CSc2nc3ccccc3n2C1` (configuration not stated) gave an inhibition of 0.181%. `Cc1cc(Nc2cc(N3CCN(C)CC3)nc(Sc3ccc(NC(=O)C4CC4)cc3)n2)n[nH]1` showed an inhibition of 1.71%. Compound `CCN(CC)CCCNC(=S)N(CCO)Cc1cc2cc3c(cc2[nH]c1=O)OCO3` has an inhibition of -0.647%.
